Holding throughout (assay): NCI-60 one-dose screen, 48 h (100 = growth as untreated, 0 = no growth, -100 = all killed)
The subject of one test is DU-145 prostate. The note with it: 10 µM unless noted.
Another test has as its system K-562 leukemia. As to conditions: 10 µM unless noted.
Another test concerns MALME-3M melanoma. The note with it: 10 µM unless noted.
Another test deals with MDA-MB-231 breast. The note with it: 10 µM unless noted.
In a further test the test system is RXF 393 renal. The note with it: 10 µM unless noted.
The next test concerns SF-268 CNS. As to conditions: 10 µM unless noted.
The next test relates to SF-295 CNS. As to conditions: 10 µM unless noted.
A further test concerns SF-539 CNS. The note with it: 10 µM unless noted.
The next test concerns UACC-257 melanoma. As to conditions: 10 µM.
The test system of another test is M14 melanoma. The note with it: 10 µM unless noted.

About 83,000 compounds went through this panel and 20% of them were active in at least one assay; those are over-represented in the sample as a whole.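 Each cell line was grown in a 96-well plate and treated with one concentration of compound for 48 hours. Values below 10 were considered active.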 A number with no mark means an inactive call. The source made the active and inactive calls.

As for `CCOC(=O)C1=C(CSC(=S)N(C2CCCCC2)C2CCCCC2)N(C)C(=O)NC1c1ccccc1` (centres undefined), the growth with DU-145 prostate was 46.8%; in the test with K-562 leukemia, 35.2%; in the test on MALME-3M melanoma, 71.8%; in the test with MDA-MB-231 breast, 62.9%; with RXF 393 renal, 43.6%; in the test with SF-268 CNS, 49%. For the same molecule, the growth with SF-295 CNS is 39.9%; in the test on SF-539 CNS it was 71.6%; in the test on UACC-257 melanoma it was 61.4%; in the test with M14 melanoma, 56.9%.

Consider `COc1ccc(OC)c(C(=O)c2oc3ccc(Br)cc3c2N)c1`, for which the growth with DU-145 prostate is 16.3%; in the test on K-562 leukemia, 8.24% (active); in the test on MALME-3M melanoma it was 35.2%; in the test on MDA-MB-231 breast, 29.8%; in the test on RXF 393 renal it was -30.1% (active); in the test with SF-268 CNS, 47.3%. The growth is -35.1% (active) with SF-295 CNS, -44.4% (active) with SF-539 CNS, 49.9% in the test with UACC-257 melanoma and 27.3% in the test with M14 melanoma.

Take `COc1cc(Cn2c(-c3nonc3N)nc3ccccc32)ccc1C`: the growth in the test on DU-145 prostate is 13.8%; in the test on K-562 leukemia, 10.4%; in the test with MALME-3M melanoma it was 80.7%; with MDA-MB-231 breast, 22.3%; in the test on RXF 393 renal, -8.35% (active); in the test on SF-268 CNS it was 40.3%. Besides, the growth is 26% in the test on SF-295 CNS, -32.8% (active) with SF-539 CNS, 65.2% in the test with UACC-257 melanoma and 14% in the test with M14 melanoma.

For the molecule `COc1cc(OC)c(C(=O)/C=C/c2cccc(C(F)(F)F)c2)c(OC)c1`, the growth with DU-145 prostate was 11.6%; in the test on K-562 leukemia it was 11.8%; with MALME-3M melanoma, 51.4%; in the test on MDA-MB-231 breast, 20.7%; in the test on RXF 393 renal, -12.9% (active); in the test on SF-268 CNS it was 14.7%. The growth is 17.4% with SF-295 CNS, -0.21% (active) with SF-539 CNS, 31.3% in the test with UACC-257 melanoma and 9.53% (active) in the test on M14 melanoma.

On to `Clc1nc(-c2cccnc2)nc2sc3c(c12)CCCCCC3`, for which the growth in the test on DU-145 prostate was 109%; with K-562 leukemia, 101%; in the test with MALME-3M melanoma it was 103%; in the test with MDA-MB-231 breast it was 97.7%; in the test with RXF 393 renal it was 116%; with SF-268 CNS it was 95.7%. For the same molecule, the growth in the test on SF-295 CNS is 92.9%; in the test with SF-539 CNS it was 96.6%; with UACC-257 melanoma it was 93.1%; with M14 melanoma, 107%.

With `COc1ccc(S(=O)(=O)N2CCN(c3cc4c(cc3F)c(=O)c(C(=O)O)cn4C3CC3)CC2)c(OC)c1`, the growth is 98.3% with DU-145 prostate; 89.1% with K-562 leukemia; 98% in the test with MALME-3M melanoma; 101% with MDA-MB-231 breast; 102% with RXF 393 renal; 81.8% with SF-268 CNS. In addition, the growth with SF-295 CNS is 91.4%; in the test with SF-539 CNS, 88.8%; with UACC-257 melanoma it was 100%; in the test with M14 melanoma, 92.5%.

On to `COc1cc(OC)c(C(=O)/C=C/c2cccc(C#N)c2)c(OC)c1`, for which the growth was 15.3% with DU-145 prostate; 13.7% in the test with K-562 leukemia; 35.4% in the test with MALME-3M melanoma; 17.1% in the test with MDA-MB-231 breast; -3.8% (active) in the test on RXF 393 renal; 13.5% in the test on SF-268 CNS. Besides, the growth in the test on SF-295 CNS was 1.75% (active); in the test with SF-539 CNS, -7.41% (active); with UACC-257 melanoma, 32.2%; in the test on M14 melanoma, 6.71% (active).

On to `O=C(CNc1ccc(Cl)cc1)Nc1ccc(-c2nc3ccccc3s2)cc1`, for which the growth with DU-145 prostate is 70.2%; in the test with K-562 leukemia, 11.9%; with MALME-3M melanoma, -30.5% (active); with MDA-MB-231 breast it was 37.6%; with RXF 393 renal, 84.2%; with SF-268 CNS, 24.1%. Moreover, the growth in the test with SF-295 CNS was 94.6%; in the test with SF-539 CNS it was 78.1%; with UACC-257 melanoma, 90.9%; in the test with M14 melanoma it was 44.2%.

As to `COc1ccc2c(c1)NC(=O)CN2c1nc(NC2CC2)nc2ccccc12`, the growth with DU-145 prostate was 0.326% (active); with K-562 leukemia, 8.2% (active); in the test with MALME-3M melanoma, 70.3%; with MDA-MB-231 breast it was 14.9%; in the test on RXF 393 renal it was 39.2%; in the test on SF-268 CNS, 21.9%. For the same molecule, the growth is 0.0109% (active) in the test with SF-295 CNS, -15% (active) in the test with SF-539 CNS and 6.86% (active) in the test on M14 melanoma.

In the case of `O=C(O)c1cn(C2CC2)c2cc(N3CCN(S(=O)(=O)c4ccc(Cl)c(Cl)c4)CC3)c(F)cc2c1=O`, the growth in the test on DU-145 prostate is 17.2%; in the test with K-562 leukemia, 16.9%; in the test with MALME-3M melanoma it was -1.09% (active); in the test with MDA-MB-231 breast it was 36.6%; with RXF 393 renal it was 29.1%; in the test with SF-268 CNS, 19.6%. For the same molecule, the growth with SF-295 CNS is -7.27% (active); in the test with SF-539 CNS, 11.4%; with UACC-257 melanoma, 8.87% (active); in the test with M14 melanoma, 18.5%.

Consider `CN1CCN(c2ccc3cc(-c4nc5ccccc5[nH]4)c(=O)oc3c2)CC1`, for which the growth in the test on DU-145 prostate was 112%; in the test with K-562 leukemia, 43.7%; with MALME-3M melanoma, 90.4%; in the test on MDA-MB-231 breast, 80.2%; with RXF 393 renal, 108%; in the test on SF-268 CNS, 105%. In addition, the growth was 104% in the test on SF-295 CNS, 93.5% in the test on SF-539 CNS, 83.3% with UACC-257 melanoma and 88.8% with M14 melanoma.

Take `COc1ccc(C(=O)c2cc(OC)c(OC)c(OC)c2)cc1/C=C/C(=O)c1ccc2c(c1)OCO2`: the growth in the test on DU-145 prostate was 33.8%; in the test with K-562 leukemia it was 12.9%; with MALME-3M melanoma it was 12.5%; in the test with MDA-MB-231 breast it was 11.2%; with RXF 393 renal, 17.4%; in the test with SF-268 CNS, 8.85% (active). In addition, the growth with SF-295 CNS is 77.3%; in the test on SF-539 CNS, -33.8% (active); with UACC-257 melanoma, 51.3%; with M14 melanoma, 25.3%.

With `c1ccc([P+](CCC[P+](c2ccccc2)(c2ccccc2)c2ccccc2)(c2ccccc2)c2ccccc2)cc1`, the growth in the test on DU-145 prostate was 86.7%; in the test with K-562 leukemia it was 23.2%; in the test on MALME-3M melanoma, 65.6%; with MDA-MB-231 breast, 93.7%; in the test with RXF 393 renal it was 104%; in the test with SF-268 CNS it was 69.2%. For the same molecule, the growth with SF-295 CNS was 73.4%; with SF-539 CNS it was 88%; with UACC-257 melanoma it was 37%; with M14 melanoma, 80.9%.

For the origin of these results see PubChem BioAssay (NCI).
